# Assay results published in the supplement of paper PMC12282887.
# ± gives the standard deviation of the averaged measurements.
# Legend:
# Assay in all cases: promoter activity interaction Z-score (Lux/OD deviation from empty-vector control); higher = stronger promoter induction by the compound
# [1] = test system: E. coli BW25113 acrABp lux reporter
# Method in brief: (§1)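 In 384-well plates, 40 µl LB Lennox cultures of E. coli BW25113 with low-copy luxCDABE promoter reporters grew at 37°C. Optical density at 600 nm and light output were recorded every 30 min for 12 h, with windows of 0–8 h for wild type and 1–9 h for deletion strains, and wells under 10% of the median growth value were left out. Each value is a Z-transformed residual of growth-normalised luminescence fitted against a control.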
# [2] = test system: E. coli BW25113 micFp lux reporter
# Method in brief: as §1
# [3] = test system: E. coli BW25113 ompFp lux reporter
# Method in brief: as §1
# [4] = test system: E. coli BW25113 robp lux reporter
# Method in brief: as §1
# [5] = test system: E. coli BW25113 soxSp lux reporter
# Method in brief: as §1
# [6] = test system: E. coli BW25113 tolCp lux reporter
# Method in brief: as §1
# [7] = 9.8 µg/ml, genetic background: wild type
# [8] = 9.8 µg/ml, genetic background: ΔmarA
# [9] = 9.8 µg/ml, genetic background: Δrob
# [10] = 9.8 µg/ml, genetic background: ΔsoxS
# [11] = 19.5 µg/ml, genetic background: wild type
# [12] = 19.5 µg/ml, genetic background: ΔmarA
# [13] = 19.5 µg/ml, genetic background: Δrob
# [14] = 19.5 µg/ml, genetic background: ΔsoxS
# [15] = 39 µg/ml, genetic background: wild type
# [16] = 39 µg/ml, genetic background: ΔmarA
# [17] = 39 µg/ml, genetic background: Δrob
# [18] = 39 µg/ml, genetic background: ΔsoxS
compound,measurement,setting,value
c1ccc(-c2ccccn2)nc1 [2-2-Bipyridyl],promoter activity interaction Z-score,[1]; [7],-0.38 ± 0.11
same,promoter activity interaction Z-score,[1]; [8],-0.262 ± 0.49
same,promoter activity interaction Z-score,[1]; [9],-0.666 ± 0.24
same,promoter activity interaction Z-score,[1]; [10],-0.339 ± 0.48
same,promoter activity interaction Z-score,[1]; [11],-0.678 ± 0.23
same,promoter activity interaction Z-score,[1]; [12],0.0964 ± 1.5
same,promoter activity interaction Z-score,[1]; [13],-0.696 ± 0.048
same,promoter activity interaction Z-score,[1]; [14],-0.763 ± 0.36
same,promoter activity interaction Z-score,[1]; [15],-0.446 ± 0.45
same,promoter activity interaction Z-score,[1]; [16],1.4 ± 0.6
same,promoter activity interaction Z-score,[1]; [17],-0.276 ± 0.72
same,promoter activity interaction Z-score,[1]; [18],-0.305 ± 0.33
same,promoter activity interaction Z-score,[2]; [7],0.412 ± 0.33
same,promoter activity interaction Z-score,[2]; [8],0.243 ± 0.14
same,promoter activity interaction Z-score,[2]; [9],0.0359 ± 0.019
same,promoter activity interaction Z-score,[2]; [10],0.7191 ± 0.0054
same,promoter activity interaction Z-score,[2]; [11],1.15 ± 0.4
same,promoter activity interaction Z-score,[2]; [12],0.622 ± 0.29
same,promoter activity interaction Z-score,[2]; [13],0.498 ± 0.0061
same,promoter activity interaction Z-score,[2]; [14],3.01 ± 0.73
same,promoter activity interaction Z-score,[2]; [15],5.52 ± 0.58
same,promoter activity interaction Z-score,[2]; [16],0.943 ± 0.12
same,promoter activity interaction Z-score,[2]; [17],7.21 ± 1.5
same,promoter activity interaction Z-score,[2]; [18],9.5118 ± 0.00024
same,promoter activity interaction Z-score,[3]; [7],-0.0949 ± 0.034
same,promoter activity interaction Z-score,[3]; [8],-0.555 ± 0.58
same,promoter activity interaction Z-score,[3]; [9],-0.389 ± 0.39
same,promoter activity interaction Z-score,[3]; [10],-0.351 ± 0.17
same,promoter activity interaction Z-score,[3]; [11],-0.745 ± 0.54
same,promoter activity interaction Z-score,[3]; [12],-0.948 ± 0.58
same,promoter activity interaction Z-score,[3]; [13],-0.682 ± 0.16
same,promoter activity interaction Z-score,[3]; [14],-0.195 ± 0.78
same,promoter activity interaction Z-score,[3]; [15],-1.5 ± 0.86
same,promoter activity interaction Z-score,[3]; [16],-1.52 ± 0.45
same,promoter activity interaction Z-score,[3]; [17],-0.777 ± 0.2
same,promoter activity interaction Z-score,[3]; [18],0.325 ± 1.2
same,promoter activity interaction Z-score,[4]; [7],-0.0517 ± 0.47
same,promoter activity interaction Z-score,[4]; [8],0.352 ± 0.77
same,promoter activity interaction Z-score,[4]; [9],-0.375 ± 0.059
same,promoter activity interaction Z-score,[4]; [10],-0.326 ± 0.77
same,promoter activity interaction Z-score,[4]; [11],-0.772 ± 0.88
same,promoter activity interaction Z-score,[4]; [12],0.322 ± 0.12
same,promoter activity interaction Z-score,[4]; [13],-0.387 ± 0.49
same,promoter activity interaction Z-score,[4]; [14],-0.7 ± 0.084
same,promoter activity interaction Z-score,[4]; [15],-0.663 ± 1
same,promoter activity interaction Z-score,[4]; [16],0.193 ± 0.17
same,promoter activity interaction Z-score,[4]; [17],0.111 ± 0.013
same,promoter activity interaction Z-score,[4]; [18],1.63 ± 3.1
same,promoter activity interaction Z-score,[5]; [7],0.0863 ± 0.015
same,promoter activity interaction Z-score,[5]; [8],0.104 ± 0.016
same,promoter activity interaction Z-score,[5]; [9],-0.0121 ± 0.077
same,promoter activity interaction Z-score,[5]; [10],-0.208 ± 0.27
same,promoter activity interaction Z-score,[5]; [11],-0.706 ± 0.15
same,promoter activity interaction Z-score,[5]; [12],-0.407 ± 0.018
same,promoter activity interaction Z-score,[5]; [13],-0.63 ± 0.12
same,promoter activity interaction Z-score,[5]; [14],-0.64 ± 0.078
same,promoter activity interaction Z-score,[5]; [15],-1.84 ± 0.052
same,promoter activity interaction Z-score,[5]; [16],-1.08 ± 0.22
same,promoter activity interaction Z-score,[5]; [17],-1.495 ± 0.0068
same,promoter activity interaction Z-score,[5]; [18],-1.14 ± 0.73
same,promoter activity interaction Z-score,[6]; [7],-0.433 ± 0.08
same,promoter activity interaction Z-score,[6]; [8],-0.587 ± 0.68
same,promoter activity interaction Z-score,[6]; [9],-0.425 ± 0.56
same,promoter activity interaction Z-score,[6]; [10],0.264 ± 0.45
same,promoter activity interaction Z-score,[6]; [11],-1.32 ± 0.36
same,promoter activity interaction Z-score,[6]; [12],-0.963 ± 0.81
same,promoter activity interaction Z-score,[6]; [13],-0.8 ± 0.27
same,promoter activity interaction Z-score,[6]; [14],-0.588 ± 0.17
same,promoter activity interaction Z-score,[6]; [15],-0.831 ± 0.2
same,promoter activity interaction Z-score,[6]; [16],-1.07 ± 0.4
same,promoter activity interaction Z-score,[6]; [17],0.715 ± 0.83
same,promoter activity interaction Z-score,[6]; [18],1.8 ± 1.5
